# Results filed as inconclusive are left out. A call without a number means that no potency is given here. The source made the active and inactive calls. Unless noted, the call rests on the fitted dose curve; in most records, active means well fitted curve in the direction sought with a large enough effect; inconclusive means small, poorly fitted or top-dose-only effect, or another doubt; inactive means no such curve, though single readings can be large; an effect the other way counts as inactive or inconclusive.
# What was measured:
# [1] = Cell Viability - SH-SY5Y (AID 544); details: SH-SY5Y neuroblastoma cell viability; viability change, negative = cytotoxic: at 92.2 µM (top of the series);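 further: cells exposed to compound for 40 hours; nearly all actives have a fitted effect of over 55% in size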; further: potency means the concentration at half of the fitted maximal effect
# How it was run: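 SH-SY5Y human neuroblastoma cells (1500/well) incubated 5 h, then compound-treated 40 h at 37 °C in complete medium. Viability read as intracellular ATP by CellTiter-Glo luminescence after 20 min; AC50 from Hill-equation fits of qHTS concentration-response.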
# [2] = Cell Viability - Renal Proximal Tubule (AID 545); details: renal proximal tubule cells viability, primary cells of rat origin; activity change, negative = cytotoxicity: at 91.7 µM (top of the series);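 further: cells exposed to compound for 40 hours; nearly all actives have a fitted effect of over 40% in size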
# How it was run: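 Luminescent ATP signal (CellTiter-Glo) served as the viability read-out after 40 hr compound exposure of freshly isolated rat proximal tubule cells at 37 °C. Concentration-dependent ATP loss was fitted with the Hill equation to give AC50.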
# [3] = Cell Viability - LYMP2-001 (AID 921); further: nearly all actives have a fitted effect of over 70% in size
# How it was run: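 Steps: seed 2500 lymphoblastoid cells/well; 5 hr, 37 C; add compound; 24 hr, 37 C; CellTiter-Glo reagent, 30 min room temperature; read luminescence. Concentration-response modeled by Hill equation for AC50.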
# [4] = MultiTox-Fluor Cytotoxicity Assay - LYMP1-001 - Live Cells (AID 947)
# [5] = Cell Viability - LYMP2-005 (AID 967)
# How it was run: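 Acute cytotoxicity is scored as a concentration-dependent drop in intracellular ATP in human lymphoblastoid LYMP2-005 cells after 24 h compound treatment. ATP is quantified by luciferase luminescence, and AC50 is derived by Hill-equation modelling.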
# [6] = Cell Viability - LYMP2-017 (AID 972); further: nearly all actives have a fitted effect of over 55% in size
# How it was run: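 LYMP2-017 human lymphoblastoid cells (2500/well) settled 5 hr at 37 C, then exposed to compound 24 hr at 37 C in complete medium. Viability taken as intracellular ATP by CellTiter-Glo luminescence after 30 min at RT; AC50 from Hill fits.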
# [7] = Cell Viability - LYMP2-019 (AID 973); further: nearly all actives have a fitted effect of over 55% in size
# How it was run: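 Human lymphoblastoid LYMP2-019 cells (2500/well) preincubated 5 h at 37 C, then treated 24 h at 37 C in complete medium. Viability by CellTiter-Glo ATP luminescence after 30 min at room temperature; AC50 from Hill fits.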
# [8] = Cell Viability - LYMP2-021 (AID 974);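 further: compound exposure lasts 24 hours at 37 °C; nearly all actives have a fitted effect of over 55% in size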
# How it was run: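 Human lymphoblastoid LYMP2-021 cells, 2500/well in complete medium, treated 24 hours at 37 C. Intracellular ATP by CellTiter-Glo luminescence (30 min, RT); AC50 from Hill fits of concentration-response.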
# [9] = Cell Viability - LYMP2-006 (AID 978); further: nearly all actives have a fitted effect of over 60% in size
# How it was run: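 Cells are seeded at 2500 per well and rested 5 hr at 37 C. Compounds are added across a concentration series for 24 hr at 37 C, after which ATP is quantified by luciferase luminescence.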
# [10] = Cell Viability - LYMP2-010 (AID 981); further: nearly all actives have a fitted effect of over 55% in size
# How it was run: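 Human lymphoblastoid LYMP2-010 cells (2500/well) treated 24 h at 37 C in complete medium; viability read as intracellular ATP by CellTiter-Glo luminescence. AC50 from Hill fits of concentration-response data; tetraoctylammonium bromide positive control.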
# [11] = Cell Viability - LYMP2-012 (AID 982)
# [12] = Cell Viability - LYMP2-024 (AID 988); further: nearly all actives have a fitted effect of over 60% in size
# How it was run: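 Human lymphoblastoid LYMP2-024 cells (2500/well) rested 5 hr, then treated with compound for 24 hr at 37 C in complete medium. Viability was measured as intracellular ATP by CellTiter-Glo luminescence. AC50 values came from Hill-equation fits.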
# [13] = biological target: Glucocorticoid receptor (Homo sapiens) (UniProt P04150); test: qHTS assay for small molecule agonists of glucocorticoid receptor signaling (AID 588532; active means well fitted curve in the direction sought with a large enough effect in the signal ratio, with a control signal flat; the % refers to the signal ratio); details: HeLa MMTV-bla, beta-lactamase ratio, agonist, 18 h; stronger effect = higher value; percent of dexamethasone control, DMSO zero
# Sequence of Glucocorticoid receptor (Homo sapiens) (P04150 whole entry, looked up): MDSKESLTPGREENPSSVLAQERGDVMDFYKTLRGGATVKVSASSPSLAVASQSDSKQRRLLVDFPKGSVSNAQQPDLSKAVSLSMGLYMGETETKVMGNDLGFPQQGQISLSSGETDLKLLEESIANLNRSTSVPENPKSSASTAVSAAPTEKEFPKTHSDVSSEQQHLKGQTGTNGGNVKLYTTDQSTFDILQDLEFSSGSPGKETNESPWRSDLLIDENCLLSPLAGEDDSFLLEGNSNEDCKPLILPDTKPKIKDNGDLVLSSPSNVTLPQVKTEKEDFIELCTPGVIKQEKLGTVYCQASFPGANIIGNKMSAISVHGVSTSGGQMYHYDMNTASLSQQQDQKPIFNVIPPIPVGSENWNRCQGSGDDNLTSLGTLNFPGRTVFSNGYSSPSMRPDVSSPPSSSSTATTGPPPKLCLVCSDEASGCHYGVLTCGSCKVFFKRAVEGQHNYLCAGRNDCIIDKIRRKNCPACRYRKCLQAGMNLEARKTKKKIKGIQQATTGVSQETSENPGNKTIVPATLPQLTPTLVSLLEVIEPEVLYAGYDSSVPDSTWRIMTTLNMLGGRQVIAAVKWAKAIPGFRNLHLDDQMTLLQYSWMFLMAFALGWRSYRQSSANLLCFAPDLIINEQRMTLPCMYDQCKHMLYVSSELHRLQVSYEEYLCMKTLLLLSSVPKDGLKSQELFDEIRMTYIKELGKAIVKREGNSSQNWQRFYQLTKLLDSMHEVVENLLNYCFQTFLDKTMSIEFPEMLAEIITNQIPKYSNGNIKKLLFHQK
# How it was run: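 Agonist-mode qHTS: GRE-driven beta-lactamase in HeLa cells exposed 18 h to titrated compounds (up to 92 uM), then CCF4 ratio read after 2 h at RT; Hill-fitted EC50, efficacy relative to 0.1 uM dexamethasone.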
# [14] = qHTS assay for small molecule agonists of retinoid X receptor alpha signaling (AID 588544; calls by dose curve); details: HEK293T RXRa-UAS-bla, beta-lactamase reporter, 18 h; 530 nm emission
# [15] = biological target: Retinoic acid receptor RXR-alpha (Homo sapiens) (UniProt P19793); test: as above
# Sequence of Retinoic acid receptor RXR-alpha (Homo sapiens) (P19793 whole entry, looked up): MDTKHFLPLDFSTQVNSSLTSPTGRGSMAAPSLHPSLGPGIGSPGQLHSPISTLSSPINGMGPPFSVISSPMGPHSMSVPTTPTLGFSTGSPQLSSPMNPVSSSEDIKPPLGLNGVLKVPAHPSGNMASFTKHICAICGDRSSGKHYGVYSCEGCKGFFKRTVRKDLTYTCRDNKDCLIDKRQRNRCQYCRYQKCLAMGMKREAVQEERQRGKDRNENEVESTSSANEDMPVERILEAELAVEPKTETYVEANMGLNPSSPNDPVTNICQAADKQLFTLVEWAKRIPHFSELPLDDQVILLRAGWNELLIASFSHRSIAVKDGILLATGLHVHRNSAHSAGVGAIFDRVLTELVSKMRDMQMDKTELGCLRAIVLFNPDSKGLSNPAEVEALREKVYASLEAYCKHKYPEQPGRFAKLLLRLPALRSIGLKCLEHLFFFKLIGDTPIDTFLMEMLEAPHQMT
# [16] = qHTS assay for small molecule activators of the p53 signaling pathway (AID 651743; active means well fitted activation curve with a large enough effect in the signal ratio, not every such curve was filed as active; the % refers to the signal ratio; further: potency means the concentration at half of the fitted maximal effect); details: HCT-116 p53RE-bla, beta-lactamase FRET ratio, 16 h; activation: stronger effect = higher value
# How it was run: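 Read-out is fluorescence intensity from the LiveBLAzer B/G FRET substrate, added for 2 hours at room temperature after HCT-116 p53RE-bla cells had been incubated with compounds for 16 hours at 37 C.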
# [17] = qHTS assay for small molecule disruptors of the mitochondrial membrane potential - 1 hr assay (AID 651754; calls by dose curve; further: nearly all actives have a fitted effect of over 35% in size; further: potency means the concentration at half of the fitted maximal effect)
# How it was run: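 HepG2 cells, attached overnight, were exposed to compound for 1 hr at 37C, then stained 30 min with a potentiometric dye. Ratio of red aggregate (590nm) to green monomer (535nm) fluorescence reports membrane potential; collapse shifts signal toward green.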
# [18] = qHTS assay for small molecule disruptors of the mitochondrial membrane potential - 5 hr assay (AID 651755; calls by dose curve; further: nearly all actives have a fitted effect of over 40% in size; further: potency means the concentration at half of the fitted maximal effect)
# How it was run: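 HepG2, 2,000 cells/well, overnight attach; cpd or DMSO 5 hr, 37C/5% CO2; Mito-MPS 30 min 37C; fluor 490/535 + 540/590 nm.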
# [19] = qHTS assay for small molecule agonists of the antioxidant response element (ARE) signaling pathway measured by Nrf2-dependant transcriptional activity (AID 720636; active means well fitted curve in the direction sought with a large enough effect in the repeat runs; an effect the other way counts as inactive or inconclusive;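 further: HepG2 cells with an ARE-driven luciferase reporter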)
# How it was run: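 Cells: ARE-luc HepG2 with Nrf2-responsive luciferase. Medium contained 1% dialyzed FBS. Compound exposure lasted 16 hr at 37 C and 5% CO2, followed by ONE-Glo luciferase detection.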
# [20] = biological target: Thyroid hormone receptor beta (Homo sapiens) (UniProt P10828); test: qHTS assay for small molecule agonists of thyroid hormone receptor beta signaling (AID 588545; calls by dose curve)
# Sequence of Thyroid hormone receptor beta (Homo sapiens) (P10828 whole entry, looked up): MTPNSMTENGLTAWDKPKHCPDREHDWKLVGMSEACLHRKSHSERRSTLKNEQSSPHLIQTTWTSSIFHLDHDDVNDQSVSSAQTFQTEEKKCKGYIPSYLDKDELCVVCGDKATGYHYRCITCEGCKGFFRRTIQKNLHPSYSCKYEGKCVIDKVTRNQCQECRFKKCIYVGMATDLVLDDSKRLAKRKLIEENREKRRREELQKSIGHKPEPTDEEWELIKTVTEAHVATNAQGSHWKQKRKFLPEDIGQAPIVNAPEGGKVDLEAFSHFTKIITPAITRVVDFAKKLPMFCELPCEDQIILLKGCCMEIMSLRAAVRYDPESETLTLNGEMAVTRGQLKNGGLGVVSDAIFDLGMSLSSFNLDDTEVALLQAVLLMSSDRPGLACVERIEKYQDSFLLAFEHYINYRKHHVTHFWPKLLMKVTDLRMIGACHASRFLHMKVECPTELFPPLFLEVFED
# How it was run: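 Stimulation of a TR-driven beta-lactamase reporter was quantified in GripTite HEK 293 cells. Compound series ran for 18 hrs; curves were normalized to T3 and DMSO controls and fitted to yield EC50.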
structure (smiles),measurement,setting,value
CC(=O)c1ccc(Cl)c(Cl)c1Cl,Potency,[1],inactive
same,Potency,[2],inactive
same,Potency,[3],inactive
same,Potency,[4],inactive
same,Potency,[5],inactive
same,Potency,[6],inactive
same,Potency,[7],inactive
same,Potency,[8],inactive
same,Potency,[9],inactive
same,Potency,[10],inactive
same,Potency,[11],inactive
same,Potency,[12],inactive
same,activation,[13],1.81% (inactive)
same,max response,[14],-2.84%
same,Potency,[15],inactive
same,activation,[16],-1.64% (inactive)
same,Potency,[17],inactive
same,Potency,[18],inactive
same,Potency,[19],inactive
Cc1cc2nc(N)sc2cc1C,Potency,[1],inactive
same,Potency,[3],inactive
same,Potency,[4],inactive
same,Potency,[5],inactive
same,Potency,[6],inactive
same,Potency,[7],inactive
same,Potency,[8],inactive
same,Potency,[9],inactive
same,Potency,[10],inactive
same,Potency,[11],inactive
same,Potency,[12],inactive
same,activation,[13],-1.47% (inactive)
same,max response,[14],-11.8%
same,Potency,[15],inactive
same,Potency,[20],inactive
same,activation,[16],-2.08% (inactive)
same,Potency,[17],inactive
same,Potency,[18],inactive
C=Cc1cccc(C)c1,Potency,[1],inactive
same,Potency,[2],inactive
same,Potency,[3],inactive
same,Potency,[4],inactive
same,Potency,[5],inactive
same,Potency,[6],inactive
same,Potency,[7],inactive
same,Potency,[8],inactive
same,Potency,[9],inactive
same,Potency,[10],inactive
same,Potency,[11],inactive
same,Potency,[12],inactive
same,activation,[13],-2.15% (inactive)
same,max response,[14],-15.6%
same,Potency,[15],inactive
same,Potency,[20],inactive
same,activation,[16],-1.54% (inactive)
same,Potency,[17],inactive
same,Potency,[18],inactive
same,Potency,[19],inactive
c1ccc(CSCc2ccccc2)cc1,Potency,[1],inactive
same,Potency,[2],inactive
same,Potency,[3],inactive
same,Potency,[4],inactive
same,Potency,[5],inactive
same,Potency,[6],inactive
same,Potency,[7],inactive
same,Potency,[8],inactive
same,Potency,[9],inactive
same,Potency,[10],inactive
same,Potency,[11],inactive
same,Potency,[12],inactive
same,activation,[13],-4.65% (inactive)
same,max response,[14],-16.6%
same,Potency,[15],inactive
same,Potency,[20],inactive
same,activation,[16],-0.938% (inactive)
same,Potency,[17],inactive
same,Potency,[18],inactive
same,Potency,[19],inactive
Cc1c2ccccc2c(C)c2c1ccc1ccccc12,Potency,[1],7.94 µM (active)
same,Potency,[4],inactive
same,Potency,[5],inactive
same,Potency,[7],inactive
same,Potency,[8],inactive
same,Potency,[9],inactive
same,Potency,[11],inactive
same,Potency,[12],inactive
same,Potency,[16],44.7 µM (active)
same,Potency,[17],37.6 µM (active)
same,Potency,[18],33.5 µM (active)
same,Potency,[19],inactive
Brc1cc(Br)c(Oc2cc(Br)c(Br)cc2Br)cc1Br,Potency,[1],inactive
same,Potency,[2],inactive
same,Potency,[3],inactive
same,Potency,[4],inactive
same,Potency,[5],inactive
same,Potency,[6],inactive
same,Potency,[7],inactive
same,Potency,[8],inactive
same,Potency,[9],inactive
same,Potency,[10],inactive
same,Potency,[11],inactive
same,Potency,[12],inactive
same,Potency,[20],inactive
same,Potency,[17],inactive
same,Potency,[18],inactive
same,Potency,[19],inactive
Cc1c(N)cccc1Cl,Potency,[1],inactive
same,Potency,[2],inactive
same,Potency,[3],inactive
same,Potency,[4],inactive
same,Potency,[5],inactive
same,Potency,[6],inactive
same,Potency,[7],inactive
same,Potency,[8],inactive
same,Potency,[9],inactive
same,Potency,[10],inactive
same,Potency,[11],inactive
same,Potency,[12],inactive
same,activation,[13],-4.07% (inactive)
same,max response,[14],8.41%
same,Potency,[15],inactive
same,Potency,[20],inactive
same,activation,[16],-0.236% (inactive)
same,Potency,[17],inactive
same,Potency,[18],inactive
same,Potency,[19],inactive
